# Compound activity deposited in PubChem BioAssay by Sanford-Burnham Center for Chemical Genomics.
# Rows were chosen to be rich in hits. Some 28% of all compounds tested hit in one or more screens of this group.
# PTK2B oligo ant – antagonists of Pyk2 self-association, primary screen, Q293 cells, FERM NanoBiT luminescence, HTS. Protein-tyrosine kinase 2-beta (Homo sapiens), Q14289. hits give low values. z-score (the deposit names both 25 µM and 10 µM). 99,000 tested, 0.83% active;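 active = Z-score of -3 or lower, scaled per plate to the spread of control and sample wells; inactive = z-score above -3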;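 note: negative z-score means lost luminescence so less FERM oligomerization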
# CYP2C9 inhib – blockers of cytochrome P450 2C9 activity – biochemical, luminescence, ADME assay, primary screen. AID 777, 2007. CYP2C9 Supersomes, luciferin-H conversion. inhibition, % at 5 µM. 96,000 tested, 20% active;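 active = blocking of liver enzyme CYP2C9 beyond about 50% at 5 µM, limit read from the data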
# CYP2C19 inhib – blockers of cytochrome P450 2C19 activity – biochemical, luminescence, ADME assay, primary screen | P33261 | CYP2C19 Supersomes, luciferin-H EGE luminescence, 30 min | inhibition, % at 5 µM | 96,000 tested, 21% active;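 active = CYP2C19 inhibition above a set limit at 5 µM in the primary screen, cut at about 50% in these data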
# CYP2C19 act – human CYP2C19 activators, primary screen, biochemical, luminescence; Cytochrome P450 2C19 (Homo sapiens), P33261; recombinant CYP2C19, luciferin-H EGE luminescence; hits give high values; 0 = fully inhibited enzyme, 1 = untreated enzyme; activation factor at 5 µM; 96,000 tested, under 10 active;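 active = activation factor of at least 2 at 5 µM in the primary screen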
# CYP2C9 act – human CYP2C9 activators, primary screen, biochemical, luminescence; recombinant CYP2C9, luciferin-H conversion; hits give high values; factor 1 = untreated enzyme, 0 = blocked; activation factor at 5 µM; 96,000 tested, 1.4% active; Cytochrome P450 2C9 (Homo sapiens), P11712;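 active = activation factor of 2 or more for CYP2C9 at a 5 µM dose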
# Numbers stand for hits; - = inactive; . = no result shown.
SMILES,PTK2B oligo ant,CYP2C9 inhib,CYP2C19 inhib,CYP2C19 act,CYP2C9 act
COc1cc(C(=O)N(Cc2cc3cc(C)ccc3[nH]c2=O)CC2CCCO2)cc(OC)c1OC (stereo unspecified),-,63,-,-,-
CN(C)C(CNC(=O)c1cccnc1Sc1ccccc1)c1ccco1 (stereo unspecified),-,-,-,-,-
c1ccc(-n2nnnc2-n2ccnc2)cc1,-,-,-,-,-
O=C(COC(=O)c1ccccc1)c1ccc(Br)cc1,-,-,56.5,-,-
CN1CCN(Cc2c(C#N)c3ccccc3n2C)CC1,-,-,-,-,-
CCOc1ccc(-c2nc(C#N)c(N3CCOCC3)o2)cc1,.,-,-,-,-
Cn1c(SCC(=O)NC2CCCC2)nnc1-c1ccc(S(=O)(=O)N2CCOCC2)cc1,-,-,-,-,-
CN(CC(=O)N1CCN(c2ccccn2)CC1)S(=O)(=O)c1cccc2nsnc12,-,.,.,.,.
Cc1ccc(CNS(=O)(=O)c2cn(C)cn2)cc1,-,-,-,-,-
CC1(C)CNC(=O)c2sc(N3CCOCC3)nc2C1,-,-,-,-,-
Cc1cc(NC(=O)c2ccc3c(c2)C(=O)N(Cc2cccnc2)C3=O)no1,-,-,-,-,-
O=C(CSc1nc2ccccc2[nH]1)c1ccc(Cl)s1,-,91.7,97.9,-,-
COc1cc(NC(=O)COC(=O)c2nc3nc(C)cc(C)n3n2)cc(OC)c1,-,-,-,-,-
Cc1ccc(OCC(=O)NCc2cccs2)cc1,-,-,71.3,-,-
CCOC(=O)N1CCN(C(=O)c2ccc3c(=O)n(Cc4ccc(Cl)cc4)c(=S)[nH]c3c2)CC1,-,52,-,-,-
O=C(CN1C(=O)c2ccccc2S1(=O)=O)NCc1ccccc1Cl,.,-,59.2,-,-
COc1ccc(OC)c(C(=O)c2nc3c(n2O)CCCCC3)c1,-,51,-,-,-
Cc1cc(C)n(-c2cc(-n3nc(C)cc3C)ncn2)n1,-,-,-,-,-
Cc1cccc(CN2CCNC2=O)c1,-,.,.,.,.
COc1ccc(NC(=O)C2CCCN2C(=O)NC2CCCCC2)cc1OC (stereo unspecified),-,-,-,-,-
CCOc1ccc(-c2nc(C#N)c(N3CCN(Cc4ccccc4)CC3)o2)cc1,.,66.7,-,-,-
Cc1ccc(-n2ncc(C(=O)O)c2C2CCN(C(=O)OC(C)(C)C)CC2)cc1,-,-,-,-,-
Cc1nn2c(N3CCN(C4CCCC4)CC3)cc(C(C)(C)C)nc2c1-c1ccccc1,-,-,-,-,-
O=C(CCN1CCN(c2ccccc2F)CC1)c1ccc(Br)cc1,-,-,50.2,-,-
Cc1nc2c(-c3ccc(F)cc3)c(C)nn2c(C)c1CCC(=O)N1CCC(Cc2ccccc2)CC1,.,51,-,-,-
SMILES,PTK2B oligo ant,CYP2C9 inhib,CYP2C19 inhib,CYP2C19 act,CYP2C9 act
O=C(CN1C(=O)CSC1=O)Nc1ccc(N2CCOCC2)cc1,-,-,-,-,-
COc1ccc(NC(=O)CCc2nc(-c3ccccc3F)no2)cc1,-,68.6,77.9,-,-
CC1=C(C(=O)OCC(C)C)C(c2cccc(F)c2)N2C(=O)C(C)SC2=N1 (stereo unspecified),-,75,75,-,-
CCOC(=O)Cc1csc(NC(=O)COc2ccc(N(C)S(=O)(=O)c3cccs3)cc2)n1,-,95,96,-,-
O=C(O)C1C2C=CC(C2)C1C(=O)NCCc1ccncc1 (stereo unspecified),-,-,78,-,-
COCC(C)n1c(C)cc(C(=O)CSc2nnc(Nc3ccccc3F)s2)c1C (stereo unspecified),-,-,70,-,-
COc1ccc2[nH]cc(CCN=C3SCC(=O)N3C)c2c1,-,-,79,-,-
O=C(CN1CCN(C(=O)c2ccco2)CC1)Nc1ccccc1-c1ccccc1,-,80,76,-,-
Cc1nc(=O)c(-c2ccccc2)c(C)n1-c1ccc(O)c(C(=O)O)c1,-,-,-,-,-
Cc1ccc(C)c(N(C(=O)Cn2nnc3ccccc32)C(C(=O)NC(C)(C)C)c2ccsc2)c1 (stereo unspecified),-,-,-,-,-
COc1ccc(N2CCN(Cc3cc4c(cc3O)CCC4)CC2)cc1,-,92,-,-,-
